# Rows were chosen to be rich in hits. Some 8% of all compounds tested hit in one or more screens of this group.
# HT1080-NT tox: qHTS for induction of synthetic lethality in tumor cells producing 2HG: qHTS for the HT-1080-NT fibrosarcoma cell line; HT-1080-NT fibrosarcoma viability, CellTiter-Glo ATP luminescence, 48 h; Potency, µM (top dose mostly 46.1 µM), without a hit: at the highest dose activity, negative = less viability, actives largely listed as cytotoxic; hit rate 1.6% among 360,000; AID 686970, 2013;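 also: NT is the 2HG producing partner of a matched IDH1 knockdown line; 0% = DMSO-treated cells and -100% = media-only wells without cells; nearly all actives have a fitted effect of over 55% in size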
#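 A 48-hour cytotoxicity screen used HT-1080-NT cells plated 2 hours before compound delivery. ATP-based CellTiter-Glo luminescence measured viability, normalized to DMSO and no-cell controls.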
# KB-V1 cytotox: qHTS assay for MDR1-selective chemotherapeutics: Primary screen using the drug-selected MDR subline cells KB-V1 | KB-V1 MDR cells viability, CellTiter-Glo, 72 h | hit rate 3.4% among 400,000 | Potency, µM (series often up to 46.1 µM), most hits filed as cytotoxic; also: % is scaled to controls: 0 for no effect and ±100 for the full control effect; nearly all actives have a fitted effect of over 60% in size
#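 KB-V1, DMEM (no phenol red) + 10% FBS; cpd pin-transferred, titration series; 72 h, 37 degrees C; CellTiter-Glo, luminescence. Data normalized, curve-fit.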
# KB-3-1 tox: qHTS assay for MDR1-selective chemotherapeutics: Primary screen using the parental adenocarcinoma cell KB-3-1; KB-3-1 viability, CellTiter-Glo ATP luminescence, 72 h; Potency, µM (doses to about 46.1 µM), hits mostly cytotoxic; hit rate 1.4% among 400,000; also: % is scaled to controls: 0 for no effect and ±100 for the full control effect; nearly all actives have a fitted effect of over 60% in size
#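 Screening of KB-3-1 cells (DMEM, 10% FBS, phenol-red free) ran from lowest to highest compound concentration; after 72 h at 37 °C viability was read luminescently and curves fitted.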
# HT1080 IDH1KD tx: qHTS for induction of synthetic lethality in tumor cells producing 2HG: qHTS for the HT-1080-IDH1KD cell line | Potency, µM (doses to about 46.1 µM), for inactives: at the top dose activity, negative = toxicity, most hits filed as cytotoxic | hit rate 2% among 360,000 | HT-1080 IDH1 knockdown viability, ATP luminescence, 48 h;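 also: 0% = DMSO wells and -100% = cell-free medium wells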
#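 Cytotoxicity counter-line: IDH1KD HT-1080, 48 h, CellTiter-Glo. Curves classed by r2, magnitude and activity.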
# SW480 rereplic: A quantitative high throughput screen for small molecules that induce DNA re-replication in SW480 colon adenocarcinoma cells; SW480 DNA re-replication, Hoechst DNA content imaging, 48 h; Potency, µM (highest dose often 46.1 µM), without a hit: at the top dose re-replication activation, actives largely listed as activators; hit rate 1.8% among 340,000; AID 624297, 2012; also: % of control where 0% means no effect; nearly all actives have a fitted effect of over 55% in size
#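 Per well, 250 cells were exposed to pinned compound for 48 hr. Nuclear DNA was visualised with Hoechst (40 min, 37 C) and total object intensity recorded by fluorescence scanning.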
# MCF10A rerep: A quantitative high throughput screen for small molecules that induce DNA re-replication in MCF 10a normal breast cells; hit rate 2.9% among 350,000; MCF 10A DNA re-replication, Hoechst nuclear intensity, 48 h; Potency, µM (top dose mostly 46.1 µM), for inactives: top-dose activity, positive = re-replication, actives largely listed as activators; also: % of control where 0% means no effect; nearly all actives have a fitted effect of over 50% in size
# Starred values were filed as active, the others as inactive; i = inactive; ? = inconclusive; . = no result given; [ ] = remark or other dose. Calls follow the shape of the dose curve; as a rule, active = well fitted curve in the direction sought with a large enough effect; inconclusive = small, poorly fitted or top-dose-only effect, or another doubt; inactive = no such curve, though single readings can be large; an effect the other way counts as inactive or inconclusive. Potency is read from the fitted curve at half-maximal effect.
SMILES,HT1080-NT tox,KB-V1 cytotox,KB-3-1 tox,HT1080 IDH1KD tx,SW480 rereplic,MCF10A rerep
O=Cc1c(NCc2ccco2)nc2ccccn2c1=O,-2%,i,i,0%,-8%,-1%
O=C(CCCCn1c(=O)c2ccccc2n(CC(=O)Nc2ccc(F)cc2)c1=O)NCc1ccco1,-2%,?,i,-8%[9.24 µM],14%,8%
Cc1ccc2cc(C)c(SCC(=O)Nc3ccc(S(=O)(=O)N4CCCC4)cc3)nc2c1,4%,i,i,-7%,-13%,3%
C=CCOC(=O)C1=C(C)NC(=S)NC1/C=C/c1ccccc1 (stereo not drawn),13µM*,i,i,?,15µM*,-5%
C=CCCC1CN(Cc2ccco2)S(=O)(=O)c2c(F)cccc2O1 (stereo not drawn),8%,i,i,4%,2%,?
O=C(CN1C2CCCC1CC(NC(=O)C1CCCCC1)C2)Nc1ccccc1C(F)(F)F (stereo not drawn),-28%,?,i,?,-9%,0%
COc1cc(/C=C2\CCCc3c2nc2ccccc2c3C(=O)O)cc([N+](=O)[O-])c1O,13%,i,i,-8%,-6%,-5%
CC1=C(C(=O)Nc2ccccn2)C(c2cccnc2)n2nnnc2N1 (stereo not drawn),9%,i,i,14%,?,8.2µM*
COc1ccc(S(=O)(=O)N2CCCCC2)cc1NC(=O)c1ccc([N+](=O)[O-])o1,7%,i,18µM*,-6%,2.9µM*,2.3µM*
CCC1CCCCN1CCNC(=O)CNS(=O)(=O)c1ccc2nc(C)sc2c1 (stereo not drawn),2%,i,i,-1%,-14%,-8%
O=C(C1CCC1)N1CCc2cc(S(=O)(=O)NC3CCCc4ccccc43)ccc21 (stereo not drawn),0%,?,i,11%,-1%,-5%
CCN1CCN(S(=O)(=O)c2ccc(Cl)c(C(=O)Nc3ccc(OC(F)F)cc3)c2)CC1,-13%,?,i,-14%,11%,?
COc1ccc(/C=N/NC(=O)C(=O)NCc2cccnc2)cc1,-3%,i,i,-17%,-16%,24%
OCCNc1nc(-c2ccccc2)c2cc(Br)ccc2n1,-14%,i,i,-12%,?,?
Cc1csc(C(C#N)C(=O)c2cc3ccccc3o2)n1 (stereo not drawn),?,21µM*,?,?,9%,19%
COC(=O)C1=C(C)N(Cc2ccccc2)C(=NCc2cccc(Cl)c2)N[C@H]1c1cccc(F)c1,?,21µM*,?,?,?,?
COc1ccc(CCNC(=O)c2ccc3c(=O)n(Cc4ccco4)c(=S)[nH]c3c2)cc1OC,-2%,i,i,0%,1%[9.22 µM],?
CCCCC(=O)N(c1ccc(OCC)cc1)C1C=CS(=O)(=O)C1 (stereo not drawn),-9%,i,i,9%,1%,13µM*
CN1CCN(c2nc(-c3cccc([N+](=O)[O-])c3)nc3ccccc23)CC1,?,i,i,?,23µM*,23µM*
Cc1ccc(Cn2ccc(NC(=O)c3cc(-c4ccc(Cl)cc4)on3)n2)cc1,11%,i,i,7%,-14%,4%
COC(=O)c1c(NC(=O)CN(c2ccccc2)S(C)(=O)=O)sc2c1CCCC2,-8%,10µM*,i,-7%,-4%,1%
CCOC(=O)c1c(-c2ccccc2)csc1NC(=O)/C(C#N)=C\c1ccc(O)c(OC)c1,-10%,i,i,-18%,?,2.3µM*
Cc1ccc(Oc2cc(C)nc(-c3ccccc3O)n2)cc1,1%,i,i,-7%,4%,?
CC(=O)c1ccc(N=Nc2ccc(C)cc2)cc1,12%,i,i,6%,5%,12%
O=C1CN(C(=O)c2ccc3nc(Cc4cccc(Cl)c4)oc3c2)CCN1,2%,.,.,16%,-2%,-21%
SMILES,HT1080-NT tox,KB-V1 cytotox,KB-3-1 tox,HT1080 IDH1KD tx,SW480 rereplic,MCF10A rerep
Cc1ccc(NC(=O)Nc2nc3ccc(S(C)(=O)=O)cc3s2)cc1,1%,i,i,-4%,-9%,-3%
COc1ccc(-n2c(SCC(=O)NCC3CCCO3)nc3n[nH]c(C)c3c2=N)cc1 (stereo not drawn),-7%,i,i,-4%,1%,14%
O=C1C2C3c4ccccc4C(c4ccccc43)[C@@H]2C(=O)N1c1nc(-c2ccccc2)cs1 (stereo partly drawn),20%,21µM*,i,29%,-12%,-3%
C=C1C(=O)OC2C=C(CO)C3OC3C3OC3(C)CC(OC(=O)/C(=C/C)COC(C)=O)C12 (stereo not drawn),-24%,i,?,5.2µM*,0.82µM*,2.1µM*
COc1ccccc1N=C(C)C1=C(O)CC(c2ccccc2)CC1=O (stereo not drawn),?,1.5µM*,?,?,2.1µM*,?
O=Cc1ccc(N2N=C(c3ccccc3)CC2c2ccccc2)cc1 (stereo not drawn),-21%,i,i,-2%,?,?
O=C(Nc1ccc([N+](=O)[O-])cc1)Nc1ccon1,1.2µM*,6.5µM*,0.58µM*,0.73µM*,?,5.8µM*
Cc1cccc(C)c1OCC(=O)N=Nc1c(O)[nH]c2ccc(Br)cc12,19%,?,i,9%,?,21µM*
COc1cc(NC(=O)CSc2nc3ccccc3n2-c2ccccc2)c(C)cc1[N+](=O)[O-],0%,8.2µM*,i,-5%,-5%,?
CC1Cc2nc(SCC(=O)Nc3ccc(F)cc3)n(C)c(=O)c2S1 (stereo not drawn),0%,4.1µM*,i,11%,-2%,1%
CCc1nnc(NS(=O)(=O)c2ccc(NC(=S)NC(=O)c3ccc(OC)c(OC)c3)cc2)s1,3%,i,i,5%,18µM*,?
CNc1oc(Cc2cccc3ccccc23)nc1C#N,-19%,i,i,-6%,1%,?
CCOC(=O)c1c(C)oc2cc(Cl)c(O)c(CN(C)C)c12,10%,i,i,-5%,1%,-1%
COc1ccc(-n2nc(C#N)c(Cl)cc2=O)cc1,7.3µM*,i,?,13µM*,?,0.73µM*

# Screening results (PubChem BioAssay)
